Measured values reported in the supplement of paper PMC8728848.
The entries come from a sample that favours the strongest signals as a whole.

Experiments:
Assay in all cases: glycan array binding signal (z-score within array); higher = stronger binding
Conditions in all cases: glycan notation: IUPAC condensed, linker removed
GalNAc(a1-3)GalNAc = molecular target: GalNAc(a1-3)GalNAc
Procedure, shortened: (§1)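 Glycan array binding is given as a within-array Z-score, which can be read as non-binding when negative. The arrays, 3228 of them, came from the Consortium for Functional Glycomics database and were retained only where the protein sequence was available. Z-scores were averaged across arrays of the same protein sequence at different concentrations or buffers and across linkers.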

GalNAc(b1-4)GlcNAc6S = molecular target: GalNAc(b1-4)GlcNAc6S
Procedure, shortened: as §1

[1] = molecular target: Glc(a1-6)Glc(a1-6)Glc(a1-6)Glc
Procedure, shortened: as §1

[2] = molecular target: GlcA3S(b1-3)Gal(b1-4)GlcNAc(b1-2)Man
Procedure, shortened: as §1

[3] = molecular target: GlcNAc(a1-4)Gal(b1-4)GlcNAc(b1-3)Gal(b1-4)Glc
Procedure, shortened: as §1

[4] = molecular target: GlcNAc(b1-2)[GlcNAc(b1-6)]Man(a1-6)[GlcNAc(b1-2)Man(a1-3)]Man(b1-4)GlcNAc(b1-4)GlcNAc
Procedure, shortened: as §1

[5] = molecular target: GlcNAc(b1-3)Gal(b1-4)GlcNAc(b1-3)Gal(b1-4)GlcNAc(b1-2)[GlcNAc(b1-3)Gal(b1-4)GlcNAc(b1-3)Gal(b1-4)GlcNAc(b1-6)]Man(a1-6)[GlcNAc(b1-3)Gal(b1-4)GlcNAc(b1-3)Gal(b1-4)GlcNAc(b1-2)Man(a1-3)]Man(b1-4)GlcNAc(b1-4)[Fuc(a1-6)]GlcNAc
Procedure, shortened: as §1

[6] = molecular target: GlcNAc(b1-3)Gal(b1-4)GlcNAc(b1-3)Gal(b1-4)GlcNAc(b1-3)Gal(b1-4)GlcNAc(b1-2)Man(a1-3)[GlcNAc(b1-3)Gal(b1-4)GlcNAc(b1-3)Gal(b1-4)GlcNAc(b1-3)Gal(b1-4)GlcNAc(b1-2)Man(a1-6)]Man(b1-4)GlcNAc(b1-4)[Fuc(a1-6)]GlcNAc
Procedure, shortened: as §1

[7] = molecular target: GlcNAc6S(b1-3)Gal(b1-4)GlcNAc
Procedure, shortened: as §1

[8] = molecular target: Neu5Ac(a2-3)Gal(b1-3)GlcNAc(b1-3)Gal(b1-3)GlcNAc
Procedure, shortened: as §1

[9] = molecular target: Neu5Ac(a2-3)Gal(b1-3)GlcNAc(b1-3)Gal(b1-4)GlcNAc
Procedure, shortened: as §1

[10] = molecular target: Neu5Ac(a2-3)Gal(b1-3)GlcNAc6S
Procedure, shortened: as §1

[11] = molecular target: Neu5Ac(a2-3)Gal(b1-3)[Fuc(a1-4)]GlcNAc(b1-3)Gal(b1-4)[Fuc(a1-3)]GlcNAc
Procedure, shortened: as §1

[12] = molecular target: Neu5Ac(a2-3)[GalNAc(b1-4)]Gal(b1-4)Glc
Procedure, shortened: as §1

[13] = molecular target: Neu5Ac(a2-6)Gal(b1-4)GlcNAc(b1-2)Man(a1-6)Man(b1-4)GlcNAc(b1-4)GlcNAc
Procedure, shortened: as §1

[14] = molecular target: Neu5Ac(a2-6)Gal(b1-4)GlcNAc(b1-2)Man(a1-6)[Gal(b1-4)GlcNAc(b1-2)Man(a1-3)]Man(b1-4)GlcNAc(b1-4)GlcNAc
Procedure, shortened: as §1

[15] = molecular target: Neu5Ac(a2-6)Gal(b1-4)GlcNAc(b1-2)[Neu5Ac(a2-6)Gal(b1-4)GlcNAc(b1-4)]Man(a1-3)[GlcNAc(b1-4)][Neu5Ac(a2-6)Gal(b1-4)GlcNAc(b1-2)[Neu5Ac(a2-6)Gal(b1-4)GlcNAc(b1-6)]Man(a1-6)]Man(b1-4)GlcNAc(b1-4)GlcNAc
Procedure, shortened: as §1

[16] = molecular target: Neu5Ac(a2-6)GalNAc(b1-4)GlcNAc
Procedure, shortened: as §1

[17] = molecular target: Neu5Ac(a2-8)Neu5Ac(a2-3)[GalNAc(b1-4)]Gal(b1-4)Glc
Procedure, shortened: as §1

[18] = molecular target: Neu5Ac(a2-8)Neu5Ac(a2-8)Neu5Ac(a2-3)Gal(b1-4)Glc
Procedure, shortened: as §1

[19] = molecular target: Neu5Gc(a2-3)Gal(b1-4)GlcNAc(b1-3)Gal(b1-4)GlcNAc(b1-2)Man(a1-3)[Neu5Gc(a2-3)Gal(b1-4)GlcNAc(b1-3)Gal(b1-4)GlcNAc(b1-2)Man(a1-6)]Man(b1-4)GlcNAc(b1-4)GlcNAc
Procedure, shortened: as §1

B1: GS7807F-bth-514-18-514 (Bacteroides thetaiotaomicron) (protein)
chain: AGSCTGNFEEYNTNQFQIHEADPSTLMKSMIETIVNIQQNDSQMMDQMVGQLGGYLTCANVWSGTNFGTFNQSDAWNAGPWNTNFEKIYGNFFQIQEATNESGHYYAFARMIRAITMLRVADCYGPMPYSQVKKGNFYVAYDTEEQVYKNIMEDFASAANVLYNYYKDTNGNAPLASNDPVFSGNYANWARLANSMRLRVAIRISTAYPEMAKENAEAAASHEAGLIEANNDNAMMDCGSQTNPYQLAAVSWGDLRVNANIVDYMNGYGDPRMSKYFNHSTFTGHTQEYVGMRSGEDGFAKSDVAGYSIPAITGTSKLLVFCAAETAFLRAEGKLKNWSVGNKSAKEYYEEGIKLSMEQYGTTMPDNYLTNTEKPTVSHNNDPRGHAYTISNTVAVAWNDNNEEENLQRIITQKWIANYPLGLEAWAEYRRTGYPELYPCIDNLSPSGVDSKRGMRRLRFPYTEVQNNHSNYQQGVSYLKNGGPDNEATDLSWGKTN
GalNAc(a1-3)GalNAc
  glycan array binding signal (z-score): 0.13
GalNAc(b1-4)GlcNAc6S
  glycan array binding signal (z-score): 0.521
[1]
  glycan array binding signal (z-score): -0.652
[2]
  glycan array binding signal (z-score): -0.771
[3]
  glycan array binding signal (z-score): -0.587
[4]
  glycan array binding signal (z-score): -0.73
[5]
  glycan array binding signal (z-score): 0.581
[6]
  glycan array binding signal (z-score): 3.26
[7]
  glycan array binding signal (z-score): 1.06
[8]
  glycan array binding signal (z-score): -0.891
[9]
  glycan array binding signal (z-score): -0.842
[10]
  glycan array binding signal (z-score): -0.491
[11]
  glycan array binding signal (z-score): 0.124
[12]
  glycan array binding signal (z-score): -0.409
[13]
  glycan array binding signal (z-score): 3.88
[14]
  glycan array binding signal (z-score): 3.49
[15]
  glycan array binding signal (z-score): 0.039
[16]
  glycan array binding signal (z-score): -0.875
[17]
  glycan array binding signal (z-score): 3.32
[18]
  glycan array binding signal (z-score): -0.82
[19]
  glycan array binding signal (z-score): -0.775
